High-throughput results: PubChem, National Center for Advancing Translational Sciences (NCATS)
FLuc inh: inhibitors of firefly luciferase; Potency, µM (top dose mostly 57.1 µM), most hits filed as inhibitors; hit rate 2.2% among 72,000; P08659; purified firefly luciferase, luminescence, 8 min; AID 411; further: nearly all actives have a fitted effect of over 40% in size
Target sequence (P08659 whole entry, looked up): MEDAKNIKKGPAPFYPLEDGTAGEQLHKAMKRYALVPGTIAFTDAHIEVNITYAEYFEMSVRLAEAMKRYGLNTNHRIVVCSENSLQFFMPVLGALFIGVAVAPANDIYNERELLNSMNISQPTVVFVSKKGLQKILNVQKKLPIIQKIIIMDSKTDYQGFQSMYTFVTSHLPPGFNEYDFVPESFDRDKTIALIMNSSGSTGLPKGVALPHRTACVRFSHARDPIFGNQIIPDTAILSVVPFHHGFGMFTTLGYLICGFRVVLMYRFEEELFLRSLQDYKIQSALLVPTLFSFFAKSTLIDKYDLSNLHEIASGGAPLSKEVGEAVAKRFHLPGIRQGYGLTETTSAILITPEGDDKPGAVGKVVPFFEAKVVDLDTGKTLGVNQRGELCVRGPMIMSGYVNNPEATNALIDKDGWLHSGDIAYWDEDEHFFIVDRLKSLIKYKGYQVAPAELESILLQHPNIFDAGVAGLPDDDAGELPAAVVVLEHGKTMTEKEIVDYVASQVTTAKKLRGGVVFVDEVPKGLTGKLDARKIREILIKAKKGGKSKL
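Here, luciferase activity is measured as luminescence following an 8 min room-temperature reaction at 10 uM ATP, pH 7.2. Every library sample is titrated.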
TSHR ag: TSH receptor (human) agonism; P16473; HEK293-CNG-TSHR cells (CNG channel as cAMP sensor), membrane potential dye, cAMP; Potency, µM (series often up to 57.1 µM), hits mostly activators; hit rate 0.48% among 73,000; active means well fitted activation curve with a large enough effect in the main read-out, with a control signal flat, not every such curve was filed as active; inconclusive means small, poorly fitted or top-dose-only effect, or a change in a side signal; inactive means no such curve, though single readings can be large or run the other way; reference of the percent scale not stated here;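 further: the control signal comes from parental cells without the receptor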
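cAMP rise detected as CNG-channel membrane depolarization by fluorescent dye (emission 590 nm), 30 min after compound, following 60 min dye loading containing 100 uM RO 20-1724 at room temperature. Cells: TSHR/CNG HEK 293, with parental CNG HEK 293 as control.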
Bst PK mod: alters activity of Bacillus stearothermophilus pyruvate kinase; hit rate 1.2% among 51,000; purified pyruvate kinase, luminescence ATP production; ribose 5-phosphate activator present at AC10; Potency, µM; in the data active means potency below about 11 µM; inconclusive means mostly about 12 µM to 25 µM;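 the screen sought inhibitors and activators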
HEK293 cAMP cs: parental HEK293 cAMP activation (counter-screen) | AID 938 | hit rate 2.5% among 73,000 | Potency, µM (highest dose often 57.1 µM), usual class: activators | parental HEK293 CNG cAMP sensor, membrane potential fluorescence; further: nearly all actives have a fitted effect of over 55% in size
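Parental HEK 293 cells stably expressing a modified CNG channel (no TSHR) report cAMP rise as membrane depolarization. Membrane potential dye with 100 uM RO 20-1724 was loaded for 60 min at room temperature, then compound added for 30 min; fluorescence read at 590 nm.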
Hits are given with their value; - = inactive; ? = inconclusive; . = no result shown; [ ] = remark or other dose. A selection: hits, their analogues and other compounds. The true share with any hit is near 5.2%. Unless noted, the call rests on the fitted dose curve; in most records, active means well fitted curve in the direction sought with a large enough effect; inconclusive means small, poorly fitted or top-dose-only effect, or another doubt; inactive means no such curve, though single readings can be large; an effect the other way counts as inactive or inconclusive.

SMILES | FLuc inh | TSHR ag | Bst PK mod | HEK293 cAMP cs
c1ccc(-n2nnnc2SCc2cccc3nsnc23)cc1 | - | ? | - | 20µM
CCNc1ncc2nc(-c3ccc(Cl)cc3)c(=O)n(CCC#N)c2n1 | -[11.4 µM] | - | . | -
CC1=C(C(=O)OCc2ccccc2)C(c2ccc(C(C)(C)C)cc2)NC(=O)N1CCCCCC(=O)O (stereo unspecified) | . | ? | . | 20µM
COc1ccccc1NC(=O)CN1CCN(c2ccc(Cl)cc2)CC1 | - | ? | - | 20µM
CC(=O)c1cccc(NC(=O)c2cc(C(C)C)on2)c1 | 16µM | - | . | -
CCC(C)(C)NC(=O)C(c1ccccc1F)N(Cc1ccco1)C(=O)c1csnn1 (stereo unspecified) | - | - | - | -
O=C(c1ccncc1)N1CCN(C(=O)c2ccco2)CC1 | - | . | - | -
O=C(CSc1nnc(-c2cccs2)o1)NCC1CN(Cc2ccccc2)CCO1 (stereo unspecified) | - | - | - | -
COc1ccc(NC(=O)c2ccccc2NC(=O)c2ccco2)c(OC)c1 | - | -[11.4 µM] | . | -[11.4 µM]
CCn1c(SCC(=O)N2CCN(c3ccc(F)cc3)CC2)nc2ccccc2c1=O | - | ? | - | ?
O=C(c1oc2ccccc2c1CSCc1ccccc1)N1CCN(c2ncccn2)CC1 | - | ? | - | 10µM
O=C(Nc1ccc(OC(=O)c2cccs2)cc1)c1ccco1 | 25µM | - | - | -
Cc1cc(C(=O)N[C@H](c2ccccc2)[C@@]2(C)C[C@@H]2[C@@H](C)C(=O)Nc2ccc3ccccc3c2)no1 | . | ? | . | 1.6µM
COc1ccc(Cl)cc1NC(=O)CN(C(=O)c1ccco1)C1CCCCC1 | - | ? | - | 4µM
COc1ccc(-c2cn3c4c(sc3n2)CCCC4)cc1 | 0.63µM | - | 0.54 | -
CCc1ccc2[nH]c(=O)c(CN(CCCN3CCOCC3)C(=O)Nc3ccc(Cl)cc3)cc2c1 | - | ? | 6.6 | ?
Cc1c(N=C/C=C/c2ccccc2)cnn1C | 16µM | - | . | -
Cc1cc(C(=O)NCc2cc(C)n(C)n2)sc1-c1ccccc1 | - | ? | - | ?
Cc1nc(N2CCN(c3ccccc3)CC2)c2c3c(sc2n1)CCC3 | - | 15.8µM | . | -
O=C(COc1ccc(F)cc1)Nc1nccs1 | 13µM | - | . | -
Cc1cccc(-c2noc(CN(C(=O)CCc3ccccc3)C(C)C)n2)c1 | - | ? | - | ?
O=C(Nc1ccc2c(c1)nc1n2CCSC1)c1ccco1 | 6.3µM | - | 4.6 | -
CCOC(=O)CCCNC(=O)CCNC(=O)c1ccc(OCC)cc1 | - | - | . | -
CCCn1c(SCC(=O)N2CCN(c3ccccc3)CC2)nc2ccccc2c1=O | - | 5µM | - | -
COCCCNC(=O)c1ccc(Cn2c(=O)[nH]c3ccccc3c2=O)cc1 | - | - | . | -
SMILES | FLuc inh | TSHR ag | Bst PK mod | HEK293 cAMP cs
CCn1c2ccccc2c2cc(NC(=O)C3CCN(S(=O)(=O)c4cccs4)CC3)ccc21 | - | - | - | -
Cc1cc(NC(=O)CS(=O)(=O)c2cn(Cc3ccccc3Cl)c3ccccc23)no1 | - | ? | - | 25µM
COc1ccc(-c2nc(C#N)c(N3CC(C)OC(C)C3)o2)cc1OC (stereo unspecified) | - | . | - | -
N#Cc1nc(-c2ccco2)oc1N1CCCC1 | - | - | - | -
COC(=O)c1cn(NC(=O)C2CCCCC2)c(=O)c2ccccc12 | - | ? | - | 12.6µM
CC(=O)c1cccc(NC(=O)Nc2ccc3c(c2)N(C)C(=O)CS3)c1 | 16µM | - | - | -
CCOC(=O)c1ccc(NC(=O)CSc2nc3c(c(=O)n2C)SC(C)C3)cc1 (stereo unspecified) | - | ? | . | 20µM
COc1ccc(NC(=O)CN(c2ccc(C)cc2)S(=O)(=O)c2c(C)nn(C)c2C)cc1OC | - | - | - | -
Cc1ccc(C)c(OCC(=O)Nc2nonc2NC(=O)COc2cc(C)ccc2C)c1 | - | ? | - | 25.1µM
O=C(Nc1ccc(C(=O)Oc2ccccc2)c(O)c1)c1ccco1 | 25µM | - | - | -
CN(c1ccc(C(=O)Nc2nccs2)cc1)S(=O)(=O)c1ccccc1 | - | ? | - | 31.6µM
N=c1cc(C2(O)CCCCC2)n2c(nc3ccccc32)s1 | 1µM | - | 1.1 | -
CCOc1ccccc1C(=O)N(Cc1ccco1)C1CCS(=O)(=O)C1 (stereo unspecified) | - | - | - | -
CCOC(=O)C1=C(C)NC(=O)NC1c1ccc(OC)c(CN2CCOCC2)c1 (stereo unspecified) | - | - | - | -
Cc1nnc(SCc2ccccc2Cl)n1CC1CCCO1 (stereo unspecified) | - | - | - | -
COc1cccc(C2=CC(c3ccc(C)cc3)n3ncnc3N2)c1 (stereo unspecified) | - | ? | . | 16µM
N#Cc1nc(-c2ccco2)oc1N1CCc2ccccc2C1 | - | ? | - | 25µM
Cn1c(=O)c2c(nc(CN3CCN(c4ccccc4)CC3)n2CCc2ccccc2)n(C)c1=O | - | ? | - | ?
N#CCCCSc1ncccc1-c1nc2ccccc2[nH]1 | - | - | - | -
CCC1CCCCN1C(=O)COC(=O)c1cc2ccccc2cc1O (stereo unspecified) | - | ? | - | 32µM
COc1ccc(Oc2cn[nH]c2-c2ccc(O)cc2O)cc1 | - | ? | - | 2µM
CN(C)CCCOC(=O)c1ccc(Cl)cc1Cl | - | . | - | .
CCn1c(SCCOc2ccc(Cl)cc2)nnc1-c1cccs1 | - | ? | - | 32µM
N#Cc1nc(-c2ccc(Cl)cc2)oc1N1CCCCC1 | - | . | 5.06 | .
Cc1ccc(N2C(=O)c3ccccc3C2O)nc1 (stereo unspecified) | 6.3µM | - | . | -
SMILES | FLuc inh | TSHR ag | Bst PK mod | HEK293 cAMP cs
Cc1ccc(/C=N/c2sc3c(c2C#N)CCC3)s1 | 1.6µM | - | 4.3 | -
O=C(Nc1ccc2c(c1)nc1n2CCOC1)c1ccco1 | 16µM | - | ? | -
O=C(CSc1nnnn1-c1ccc(Cl)cc1)NC(=O)Nc1ccc2c(c1)OCCO2 | 2.51µM | . | - | -
CCN(CC)S(=O)(=O)c1ccc2[nH]cc(C(=O)NCCN3CCCCCC3)c(=O)c2c1 | - | - | - | -
CC(=O)Nc1cccc(Cn2cccn2)c1 | - | ? | - | 20µM
Oc1ccccc1OCc1nc2ccccc2s1 | 20µM | -[11.4 µM] | . | -[11.4 µM]
CCC(=O)Nc1ccc(NC(=O)c2ccccn2)cn1 | 40µM | - | . | -
CCOC(=O)c1cc2occc2n1CC(=O)NC1CCCCC1C (stereo unspecified) | - | ? | - | 13µM
CCSc1cc(C2C(C#N)=C(N)OC(C)=C2C(=O)OC)c(C)o1 (stereo unspecified) | - | - | - | -
C[C@@H]1C(=O)O[C@@H]2C[C@@]34[C@H]5C[C@@H](C(C)(C)C)[C@@]36[C@@H](OC(=O)[C@@H]6O)O[C@]4(C(=O)O5)[C@@]12O | -[11.4 µM] | - | . | -
CC1(C)CC(=O)C(C=NCCN2CCN(CCCCS(=O)(=O)O)CC2)=C(O)C1 | - | - | - | -
COc1ccc(-c2noc(CCCc3ccccc3)n2)cc1OC | - | - | - | -
Fc1cc2nc(-c3ccncc3)[nH]c2cc1F | - | - | - | -
CC(C)(C)NCC(O)c1cc(O)cc(O)c1 (stereo unspecified) | - | . | - | .
CCOc1ccc(N(CC(=O)NCc2ccco2)S(C)(=O)=O)cc1 | . | . | . | -
O=C(CSc1ncnc2sc3c(c12)CCCCC3)NCc1ccco1 | - | ? | - | ?
CN(C)C(=O)Cn1c(SCC(=O)NC2CCCCC2)nc2ccccc21 | - | - | - | -
CCCc1cc(=O)n2[nH]c(NCc3ccc(Cl)cc3Cl)nc2n1 | - | ? | - | ?
Cc1oc2cc(OC(C)C(=O)O)ccc2c(=O)c1Oc1ccccc1 (stereo unspecified) | - | - | - | -
CC(C)(C)NS(=O)(=O)c1ccc(OCC(=O)Nc2ccc3c(c2)OCCO3)cc1 | - | - | - | -
COc1ccccc1NC(=O)Nc1ccc2c(c1)OCCO2 | 13µM | - | - | -
